Results on 58 compounds are retold here after PMC4336329 (PLoS ONE, 2015).

Molecules are shown by their SMILES. About 14,000 (4.5%) of roughly 310,000 compounds showed an effect of 50% or more. The effect is printed as a negative number. The entries come from a sample that favours strong results as a whole.
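Also: peak tail current of the secondary pulse compared with the same well before compound.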

human ether-à-go-go-related gene (hERG) potassium channel, sequence (Q12809 whole entry, looked up): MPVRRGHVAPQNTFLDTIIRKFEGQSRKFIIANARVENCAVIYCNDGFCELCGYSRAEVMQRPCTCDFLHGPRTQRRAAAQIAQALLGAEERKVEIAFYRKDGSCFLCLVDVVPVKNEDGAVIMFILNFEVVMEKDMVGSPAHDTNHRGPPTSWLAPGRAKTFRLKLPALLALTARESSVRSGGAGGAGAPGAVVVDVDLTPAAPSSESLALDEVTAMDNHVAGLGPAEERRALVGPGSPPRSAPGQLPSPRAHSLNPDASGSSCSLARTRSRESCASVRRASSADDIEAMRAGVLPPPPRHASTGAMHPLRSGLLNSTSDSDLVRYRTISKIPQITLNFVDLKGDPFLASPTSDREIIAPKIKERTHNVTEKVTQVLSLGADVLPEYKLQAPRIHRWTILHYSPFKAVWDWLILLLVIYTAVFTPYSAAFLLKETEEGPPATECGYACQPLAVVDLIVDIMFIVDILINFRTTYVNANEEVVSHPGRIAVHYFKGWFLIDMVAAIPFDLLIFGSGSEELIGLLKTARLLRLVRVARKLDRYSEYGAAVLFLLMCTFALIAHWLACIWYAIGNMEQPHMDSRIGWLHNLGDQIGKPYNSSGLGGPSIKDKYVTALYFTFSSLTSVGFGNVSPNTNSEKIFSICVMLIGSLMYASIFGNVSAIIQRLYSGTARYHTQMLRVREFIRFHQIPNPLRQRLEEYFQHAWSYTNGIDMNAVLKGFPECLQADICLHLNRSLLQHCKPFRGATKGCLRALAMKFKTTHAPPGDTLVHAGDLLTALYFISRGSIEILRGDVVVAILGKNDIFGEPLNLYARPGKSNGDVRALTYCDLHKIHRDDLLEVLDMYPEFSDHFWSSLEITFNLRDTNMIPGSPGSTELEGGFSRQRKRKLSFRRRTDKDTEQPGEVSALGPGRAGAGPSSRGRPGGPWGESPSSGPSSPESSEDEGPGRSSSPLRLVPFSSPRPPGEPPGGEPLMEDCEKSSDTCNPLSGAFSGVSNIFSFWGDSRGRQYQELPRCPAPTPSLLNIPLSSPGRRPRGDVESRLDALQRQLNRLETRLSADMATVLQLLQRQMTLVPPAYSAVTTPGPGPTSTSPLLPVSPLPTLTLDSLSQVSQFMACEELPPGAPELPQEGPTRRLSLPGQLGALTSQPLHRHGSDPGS

The test concerns the target human ether-à-go-go-related gene (hERG) potassium channel (human, UniProt Q12809). The test can be described thus: primary screen, population patch clamp on CHO cells stably expressing hERG; higher = less effect of the substance.
For `CCOP(=O)(O)c1cccc(OCCOCCOc2cccc(P(=O)(O)OCC)c2)c1`, the “hERG current change (%, negative = inhibition) at 10uM” value is on record as 4.45%.
Take `COc1ccc2[nH]c(C(=O)N3CCC(n4nccc4NC(=O)C4CC4)CC3)c(C)c2c1`: the “hERG current change (%, negative = inhibition) at 10uM” value is reported as -30.4%.
Regarding `CCCCn1nc(C(=O)NCc2ccccc2CN2CCCC2)c2ccccc2c1=O`, the “hERG current change (%, negative = inhibition) at 10uM” value was -64.6%.
With `NC(=O)c1ccc(Cn2c(C(=O)c3ccc(Cl)cc3)c3ccccc3[n+]2[O-])cc1`, the “hERG current change (%, negative = inhibition) at 10uM” value was -9.74%.
On to `CCOC(=O)C1C(=O)C=C(c2ccc(Br)cc2)CC1c1ccco1` (stereo not shown), for which the “hERG current change (%, negative = inhibition) at 10uM” value is on record as -23.2%.
Turning to `O=C(Nc1cccc(Cl)c1N1CCOCC1)c1ccco1`, the “hERG current change (%, negative = inhibition) at 10uM” value was determined as -8.08%.
With `Nc1c(C(=O)c2ccc(Cl)cc2)sc2nc3c(cc12)CCC3` the figure was 12%; with `Cc1cccc(-c2nc(=S)c3c(n2Cc2ccco2)CCCC3)c1`, 7.14%; with `O=C(C1CCCN1S(=O)(=O)c1cccc2cccnc12)N1CCN(c2ccccc2)CC1` (stereo not shown), -45%.
On to `COc1ccc2sc(N(CCN(C)C)C(=O)/C=C/c3cccs3)nc2c1.Cl`, for which the “hERG current change (%, negative = inhibition) at 10uM” value came to -33.2%.
For `COc1ccc(CN(C(=O)c2ccco2)C2CC(C)N(C)CC2C)cc1` (stereo not shown), the “hERG current change (%, negative = inhibition) at 10uM” value is reported as -53.4%.
In the case of `CC(=O)Nc1ccc(NC(=O)C2CCN(C(=O)C3CC(=O)N(c4ccc(C)cc4)C3)CC2)cc1` (stereo not shown), the “hERG current change (%, negative = inhibition) at 10uM” value was 12.4%.
As to `CCOc1ccc(NC(=O)c2ccc(-n3cccn3)nc2)cc1`, the “hERG current change (%, negative = inhibition) at 10uM” value is listed as 18.7%.
Regarding `CCOC(=O)Cn1c2c(c(=N)c3ccccc31)CCC2.Cl`, the “hERG current change (%, negative = inhibition) at 10uM” value worked out at 4.06%.
`CC(C)(C)c1cc(C(c2cccnc2)N2CCN(CCO)CC2)cc(C(C)(C)C)c1O` (stereo not shown): the “hERG current change (%, negative = inhibition) at 10uM” value is -53.8%.
As for `COc1ccc(C(=O)C2CCCN(C(=O)C3CCOCC3)C2)c(C)c1` (stereo not shown), the “hERG current change (%, negative = inhibition) at 10uM” value is on record as 27%.
Regarding `CCn1nc(NS(=O)(=O)c2ccccc2)c2cc3cccc(C)c3nc21`, the “hERG current change (%, negative = inhibition) at 10uM” value worked out at 6.7%.
As for `C=CCOC(=O)C1=C(C)NC(SCC(=O)N(CC)CC)=C(C#N)C1c1ccco1` (stereo not shown), the “hERG current change (%, negative = inhibition) at 10uM” value is -51.3%.
On to `O=C(Nc1ccc(N2CCOCC2)cc1N1CCOCC1)c1ccc([N+](=O)[O-])cc1`, for which the “hERG current change (%, negative = inhibition) at 10uM” value is 2.51%.
In the case of `CC(=O)c1ccc(OCC(=O)NCC2(N3CCCCC3)CCCCC2)cc1`, the “hERG current change (%, negative = inhibition) at 10uM” value is 4.71%.
As for `Cc1noc(C)c1CSCC(=O)N1CCN(c2ccc(F)cc2)CC1`, the “hERG current change (%, negative = inhibition) at 10uM” value was determined as -38.1%.
With `O=c1[nH]c(=S)[nH]c2scc(-c3ccc(Br)cc3)c12` the figure was 16.3%; with `COc1ccccc1C(=O)NCC(=O)Nc1ccccc1`, 5.97%; with `CC(=O)SC(C)CC(=O)Nc1ccccc1` (stereo not shown), 7.33%.
With `Cc1ccc(-c2csc(N(CCCN3CCOCC3)C(=O)c3ccco3)n2)cc1.Cl` the figure was -19.1%; with `Cc1ccc2[nH]c3c(N4CCOCC4)ncnc3c2c1`, -0.757%.
`COc1ccccc1C(CNC(=O)CNC(=O)c1ccc(C)c(C)c1)N1CCCC1` (stereo not shown): the “hERG current change (%, negative = inhibition) at 10uM” value is listed as -6.27%.
Turning to `Cc1ccc(CCC(=O)Nc2ncc(Cc3cccc(Cl)c3Cl)s2)o1`, the “hERG current change (%, negative = inhibition) at 10uM” value amounted to 51.7%.
In the case of `C=CCn1c(SC2CCOC2=O)nc2sc(CC)cc2c1=O` (stereo not shown), the “hERG current change (%, negative = inhibition) at 10uM” value was -65.4%.
For the compound `N#Cc1cc([N+](=O)[O-])ccc1NCCc1ccccn1`, the “hERG current change (%, negative = inhibition) at 10uM” value is on record as -18.4%.
With `O=C(CN1CCN(S(=O)(=O)c2cc(Cl)ccc2Cl)CC1)c1ccc(O)c(O)c1` the figure was 26.3%.
As to `CCCCC(NC(=O)c1cccc(Br)c1)C(=O)O` (stereo not shown), the “hERG current change (%, negative = inhibition) at 10uM” value was 9.42%.
For the compound `O=C(Nc1ccc(C(=O)O)cc1)/C(=C\c1ccccc1)NC(=O)c1ccc(Br)cc1`, the “hERG current change (%, negative = inhibition) at 10uM” value is reported as 7.33%.
With `CCC(C)C(NC(=O)OCc1ccccc1)C(=O)NCC(c1ccccc1)N(C)C` (stereo not shown) the figure was -7.1%.
Consider `Cc1ccc2c(c1)C1CN(C)CCC1N2C(=O)Nc1cccc(Cl)c1` (stereo not shown), for which the “hERG current change (%, negative = inhibition) at 10uM” value is given as -51.1%.
With `O=C(Nc1ccccc1Cc1ccccc1)c1ccc2c(c1)SC1=NS(=O)(=O)CCN12` the figure was -5.78%.
In the case of `COc1ccc(CNC(=O)COC(=O)c2ccc3ncsc3c2)cc1OC`, the “hERG current change (%, negative = inhibition) at 10uM” value is reported as 14.5%.
With `O=S(=O)(c1ccccc1)c1ncc(C(F)(F)F)cc1O` the figure was 9%; with `Cc1ccc(NC(=O)[C@H](NC(=O)[C@@H]2Cc3ccccc3CN2)c2ccccc2)cc1C`, -37.9%.
On to `Cc1ccc(S(=O)(=O)N2CCOCC2)cc1NC(=O)C1=NN(c2ccccc2)C(=O)CC1`, for which the “hERG current change (%, negative = inhibition) at 10uM” value is -18%.
With `CN(CCOc1ccc(Cl)cc1)CC(O)c1ccccc1.O=C(O)C(=O)O` (stereo not shown), the “hERG current change (%, negative = inhibition) at 10uM” value is on record as -60.4%.
With `COCCNC(=O)CCC1CCN(C/C=C/c2ccccc2OC)CC1` the figure was -3.87%.
For the compound `CCn1nc(C)cc1C(=O)N1CCCC(N2CCN(c3cccc(Cl)c3)CC2)C1` (stereo not shown), the “hERG current change (%, negative = inhibition) at 10uM” value came out at -35%.
On to `CC(C)OC(=O)c1c(N)n(CC2CCCO2)c2nc3ccccc3nc12` (stereo not shown), for which the “hERG current change (%, negative = inhibition) at 10uM” value is reported as -29.3%.
Consider `CCOC(=O)C1(CCOC)CCN(Cc2ccccc2-c2ccco2)CC1`, for which the “hERG current change (%, negative = inhibition) at 10uM” value was found to be -22.4%.
For the compound `CC(=O)NC1=C(NC2CCS(=O)(=O)C2)C(=O)c2ccccc2C1=O` (stereo not shown), the “hERG current change (%, negative = inhibition) at 10uM” value was found to be 18.4%.
`Fc1ccc2nc(C3CCN(Cc4nc(CC5CC5)no4)CC3)[nH]c2c1`: the “hERG current change (%, negative = inhibition) at 10uM” value is -51.9%.
Consider `c1ccc(-n2c(Sc3cnccn3)nnc2-c2cccs2)cc1`, for which the “hERG current change (%, negative = inhibition) at 10uM” value turned out to be -33.3%.
With `CC(C)C(=O)Nc1ccc(NC(=O)c2ccc3c(c2)OCO3)cc1` the figure was 10.2%.
For the compound `CC(C)(C)CNC(CO)C12CC3CC(CC(C3)C1)C2.Cl` (stereo not shown), the “hERG current change (%, negative = inhibition) at 10uM” value is on record as -4.3%.
In the case of `O=C1c2ccccc2C(=O)N1CCCCN(C(=O)c1cc2ccccc2oc1=O)c1ccc(F)cc1F`, the “hERG current change (%, negative = inhibition) at 10uM” value was 1.03%.
For `CCOc1ccccc1C(=O)NC(C)c1ccc(-n2ccnc2)cc1` (stereo not shown), the “hERG current change (%, negative = inhibition) at 10uM” value is on record as -57.5%.
On to `O=C(CN1C(=O)NC2(CCc3ccccc32)C1=O)NCCc1ccccc1` (stereo not shown), for which the “hERG current change (%, negative = inhibition) at 10uM” value is reported as -6.43%.
With `COc1ccc(CSc2nnnn2C)cc1F` the figure was -6.74%; with `CCN(CC)P(=O)(c1ccccc1)c1c(C)nc2ccccn12` (stereo not shown), -3.24%.
As for `Cc1ccc(CN2CCN(Cc3cccn3-c3ccc(Cl)cn3)CC2CCO)o1` (stereo not shown), the “hERG current change (%, negative = inhibition) at 10uM” value is given as -23.3%.
With `OCC1(Cc2ccccc2)CCCN(Cc2cnn(-c3ccccc3)c2)C1` (stereo not shown), the “hERG current change (%, negative = inhibition) at 10uM” value is given as -59.4%.
With `Cc1cccc(CCNCc2cc3cccc(C)c3[nH]c2=O)c1` the figure was -64.1%.
